High-throughput results as filed in PubChem.
p53ts 32C kill: cytotoxicity in p53ts cells at permissive temperature; H1299-p53A138V at 32C, ATP luminescence viability, 24 h; Potency, µM (doses to about 46.1 µM), for inactives: at the top dose activity change, negative = cytotoxicity, usual class: cytotoxic; 130,000 tested, 0.93% active; AID 924;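 further: potency means the concentration at half of the fitted maximal effect; 0% = DMSO and -100% = full killing by reference compound; nearly all actives have a fitted effect of over 55% in size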
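Viability by ATPlite luminescence after 24 h compound treatment (up to 46 uM) at the permissive 32C. Cells are H1299 carrying p53 A138V. Scale runs from DMSO basal to 100 uM tamoxifen as full kill; AC50 from Hill fits.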
Ub-GFP proteasome: proteasome inhibitors stabilizing ubiquitin-GFP reporter. Potency, µM (highest dose often 45.9 µM), inactives show at the highest dose activation (GFP accumulation), actives largely listed as activators. Ubiquitin-GFP reporter cells, proteasome inhibition, GFP fluorescence; response scale: untreated = 0%, 10 µM MG-132 = 100%. 67,000 tested, under 10 active; active means well fitted activation curve with a large enough effect, not every such curve was filed as active; inconclusive means small, poorly fitted or top-dose-only effect, or another doubt; inactive means no such curve, though single readings can be large or run the other way; further: potency means the concentration at half of the fitted maximal effect
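GFP accumulation read-out: laser plate cytometry counting ubiquitin(G76V)-GFP-expressing U2OS cells after 4 hr compound exposure at 37 °C. Titrations spanned 46 uM to 2.9 nM; 0% = basal, 100% = 10 uM MG-132; concentration-response curves fitted.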
p53ts 39C tox: cytotoxicity in p53ts cells at nonpermissive temperature; Potency, µM (top dose mostly 46.1 µM), for the others: at the top dose activity change, negative = cell killing, most hits filed as cytotoxic; AID 902; 130,000 tested, 1.5% active; H1299-p53A138V viability at 39C, ATP luminescence, 24 h; further: potency means the concentration at half of the fitted maximal effect; on the % scale 0 is the no-effect control and ±100 the full control effect; nearly all actives have a fitted effect of over 55% in size
Peg3 imprint: genomic imprint erasure induction; 110,000 tested, 0.02% active; mouse ES Peg3-LacZ reporter, beta-gal luminescence, 40 h; AID 1948; Potency, µM (top dose mostly 60.7 µM), inactives show at the highest dose activity change, positive = activation, usual class: activators; further: potency means the concentration at half of the fitted maximal effect
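Imprint erasure is scored as LacZ activity from the silenced maternal Peg3 allele in feeder-free female ES cells cultured 40 h with LIF. Luminescence is normalized to in-plate negative controls and fitted to the Hill equation.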
HBB splice mod: alters splicing of the hemoglobin beta chain; HBB splicing reporter cell assay, activation; EGFP reporter with mutant IVS2-654 intron; response scale: normalised to 500 nM splice-correcting PNA; Potency, µM (titrated, usually from 46.1 µM), without a hit: at the top dose activation, most hits filed as activators; 65,000 tested, 0.06% active; AID 925; further: potency means the concentration at half of the fitted maximal effect; 0% is about no effect
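Compounds were applied for 2 days to HeLa EGFP-654 cells, 500/well in Optimem with 2% FCS. The reporter's EGFP is disrupted by mis-splicing of beta-globin intron IVS2-654. Readout: summed well GFP fluorescence from 488 nm laser scanning; reference was 500 nM antisense […] 654 PNA.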
GFP derepression: derepresses silenced GFP locus in mouse C127i cells | Potency, µM (titrated, usually from 46.1 µM), inactives show top-dose GFP derepression (activation) | AID 597 | mouse C127i GFP locus derepression, cytometry, 30 h | 68,000 tested, 0.09% active; further: % of control where 0% means no effect
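Murine C127i mammary cells carrying a silenced, stably integrated CMV-driven GFP reporter were treated with compound for 30 hours at 37 C. After PBS washes, GFP-positive cells were counted by laser-scanning microplate cytometry.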
* marks the source's active call; other numbers are inactive results; u = inconclusive; x = no result shown; ! = not active in a repeat; [ ] = another dose, or the depositor's remark. Compounds with a hit are over-represented: about 1.6% of the library has one in this group of screens. Unless noted, the call rests on the fitted dose curve; in most records, active means well fitted curve in the direction sought with a large enough effect; inconclusive means small, poorly fitted or top-dose-only effect, or another doubt; inactive means no such curve, though single readings can be large; an effect the other way counts as inactive or inconclusive.

SMILES	p53ts 32C kill	Ub-GFP proteasome	p53ts 39C tox	Peg3 imprint	HBB splice mod	GFP derepression
Cc1ccccc1-c1ccc2ncnc(N3CCNCC3)c2c1	21%	-2%	16%	-22%	-1%	0%[9.22 µM]
CCC(=O)Nc1ccc(OC)cc1OC	-2%	5%	13%	-13%	-1%	-2%
CCc1ccc2occ(CC(=O)Nc3c(C(=O)Nc4ccc(C)cc4)oc4ccccc34)c2c1	-29%	x	32µM*	-3%[10.9 µM]	x	x
Cc1ccc(S(=O)(=O)c2nc(NC3CCS(=O)(=O)C3)sc2Cl)cc1 (stereo not given)	10%	-2%	3%	x	x	0%
CC1=CC(C)(C)Nc2ccc(OC(=O)CN3C(=O)CCC3=O)cc21	u	x	16µM*	x	x	x
O=C(O)[C@H]1CCCC[C@@H]1c1c2ccc(=O)c(O)c-2oc2c(O)c(O)ccc12	-5%[9.22 µM]	0%[9.17 µM]	2%[9.22 µM]	-10%[10.9 µM]	4%[9.22 µM]	-1%[9.22 µM]
Cc1ccc(-c2nc(-c3ccccc3)no2)c(Cl)c1	5µM*	3%	7.9µM*	-82%	-1%	-4%
CCOC(=O)COc1ccc(/C=C(\C#N)c2nc3ccc(C)cc3[nH]2)cc1OC	-18%	x	21%	-16%[10.9 µM]	x	x
COC(=O)c1ccccc1NC(=O)COC(C)=O	16%	-2%	-7%	-9%	-3%	0%
CC(=O)Nc1ccc(NC(=O)c2nc(S(=O)(=O)Cc3ccc(F)cc3)ncc2Cl)cc1	-18%	x	10µM*	-37%[10.9 µM]	x	x
CCN(c1ccccc1)c1ncnc2c1cnn2-c1ccc(OC)cc1	u	x	13µM*	-5%[10.9 µM]	x	x
CCCC(=O)Nc1ccc(NC(=O)c2ccccc2OC)cn1	-10%	1%	-8%	-14%	0%[57.5 µM]	3%
COc1cc2oc(-c3ccccc3)cc(=O)c2cc1O	u	-1%	7.9µM*	-11%	x	-5%[9.22 µM]
COc1ccc(-n2nc3ccccc3n2)cc1	0%	5%	0%	-27%	3%[57.5 µM]	0%
CNC(=O)c1[nH]cnc1C(=O)Nc1cccc(OC)c1	3%	7%	12%	-10%	0%	-3%
COc1cc(/C=C/C(=O)c2cccs2)cc(OC)c1OC	6.3µM*	x	u	-31%	x	x
COCCNC(=O)C(c1cccs1)N(C(=O)Cn1nnc2ccccc21)c1cccc(C(C)=O)c1 (stereo not given)	4%	-2%	6%	-4%	x	0%
CCOc1ccc(-c2cc(C(=O)N3CCN(c4ccccn4)CC3)c3ccccc3n2)cc1	2.5µM*	7%	u	-17%	0%	0%
Cc1oc2c(cc(NS(=O)(=O)c3ccc(Br)cc3)c3ccccc32)c1C(=O)OCc1ccccc1	-21%	x	20µM*	-18%[10.9 µM]	x	x
CC(C)Cn1c(-c2ccccc2Cl)nc2ccccc21	-6%	x	-20%	-14%[10.9 µM]	x	x
COc1ccc(Cl)c(NC(=O)NCCN2CCN(c3ccccc3)CC2)c1	-4%	-4%	11%	-7%	1%	0%
CSc1ccc(C2C(C#N)=C(N)N(c3ccccc3)C3=C2C(=O)CCC3)cc1 (stereo not given)	9%	-3%	-7%	-11%	4%[0.369 µM]	0%
COc1ccc(-n2nc3c(N4CCC(C(=O)NCc5cccc(F)c5)CC4)nnc(C)c3c2C)cc1	u	x	5µM*	7%[10.9 µM]	x	x
CCOC(=O)C1=C(N)N(c2ccc(N3CCCCC3)cc2)C(=O)C1	7%	2%	-14%	u	-2%	1%
COc1ccc(CCNC(=O)Cn2c(=O)c3cccn3c3ccccc32)cc1OC	-21%	x	16µM*	-3%[10.9 µM]	x	x
N#Cc1ccc(CN2CC3(CCN(C(=O)c4cnccn4)CC3)C2)cc1	-4%	2%	-2%	x	1%	2%[9.22 µM]
Cc1ccc(-c2cc3c(nn2)-c2ccccc2C3=O)cc1	0.5µM*	3%[9.17 µM]	0.4µM*	-95%	-1%[0.0738 µM]	2%
N#Cc1c(C(F)(F)F)cc(-c2ccco2)nc1SCc1ccccn1	0%	-4%	-2%	-13%	16µM*	u
CCOC(=O)C1(Nc2nccs2)Sc2ccccc2NC1=O (stereo not given)	16%	2%	-8%	-19%	0%[57.5 µM]	8%
